Laboratory results: PubChem BioAssay (NCATS)
Results filed as inconclusive are left out. Entries that show only a call come without a potency. Activity calls are given as the source filed them. Calls follow the shape of the dose curve; as a rule, active = well fitted curve in the direction sought with a large enough effect; inconclusive = small, poorly fitted or top-dose-only effect, or another doubt; inactive = no such curve, though single readings can be large; an effect the other way counts as inactive or inconclusive.

Legend:
[1] = qHTS to identify inhibitors of the type 1 interferon - major histocompatibility complex class I in skeletal muscle: primary screen against the NCATS LOPAC collection (AID 1347405);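 also: human myoblasts with HiBiT tag on endogenous HLA-B stimulated by IFN-beta; lytic HiBiT luminescence reporting HLA-B protein level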; also: potency is read from the fitted curve at half-maximal effect
Method in brief: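 First, engineered myoblasts carrying HLA-B-HiBiT were seeded in medium lacking dexamethasone with 4 ng/ml IFN-beta. After 1 hr, compounds were pinned in (top 46 uM final, 7 points). After 24 hrs at 37 C, luminescence was measured following 10 min lysis.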

[2] = qHTS for inhibitors of adenylyl cyclases using a fission yeast platform: a pilot screen against the NCATS LOPAC library (AID 1347410)
Method in brief: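 S. pombe CHP2027 (AC9-GNAS-PDE4D2) carrying PKA-repressed fbp1-GFP, incubated 18 h at 30C in EMM with LOPAC compounds at up to 57 uM. GFP gain-of-signal read by laser scanning cytometry; DMSO negative control.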

[3] = Validation qHTS assay for inhibitors of Activation Induced Cytidine Deaminase (AID): UDG Counterscreen signal (AID 1347427)
Method in brief: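 Fluorescence at 560 nm excitation, 665 nm emission reports UDG signal after 250 mM NaOH (2x) addition and 30 min. Enzymes (AID 1 uM, UDG 2 U/mL, at 4/3x) preincubated 10 min with compound, then 4 h with 4x 250 nM DJC20/DJC23 substrate at room temperature.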

Structure (SMILES) | Potency [1] | outcome [2] | Potency [3]
CC1CCN(CC[C@H]2CCCN2S(=O)(=O)c2cccc(O)c2)CC1 | inactive | inactive | inactive
Cc1nc(N=Nc2ccc(C(=O)O)cc2)c(COP(=O)(O)O)c(C=O)c1O | inactive | inactive | inactive
NC(N)=N[C@@H](CCC(=O)O)C(=O)O | inactive | inactive | inactive
N=C(N)c1ccc(N)cc1 | inactive | inactive | inactive
COC(=O)C(N)Cc1ccc(Cl)cc1 (stereo not given) | inactive | inactive | inactive
Cc1ccc([N+](=O)[O-])cc1S(=O)(=O)N(C)C | inactive | inactive | inactive
CCN(c1nc(N)c(C(=O)N=C(N)N)nc1Cl)C(C)C | inactive | inactive | inactive
COc1ccccc1N1CCN(CCCCNC(=O)c2ccc3ccccc3c2)CC1 | inactive | inactive | inactive
NC1CCN(O)C1=O (stereo not given) | inactive | inactive | inactive
CN1CCc2cc(Cl)c(O)cc2[C@@H](c2ccccc2)C1 | inactive | inactive | inactive
CC(C)(C)c1cc(/C=C(\C#N)C(N)=S)cc(C(C)(C)C)c1O | inactive | inactive | inactive
COc1ccc(C(=O)NCc2cccnc2)cc1C(=O)NCc1cccnc1 | inactive | inactive | inactive
CC1=C(C(=O)O)N2C(=O)[C@@H](NC(=O)C(N)C3=CCC=CC3)[C@H]2SC1 (stereo not given in full) | inactive | inactive | inactive
CC(C)Cn1c(=O)n(C)c(=O)c2[nH]cnc21 | inactive | inactive | inactive
CC1CCN=C(N)S1 (stereo not given) | inactive | inactive | inactive
COCc1nc2c([nH]1)c(=O)n(C)c(=O)n2CC(C)C | inactive | inactive | inactive
COc1cc(/C=C(\C#N)C(=O)c2ccc(O)c(O)c2)cc(I)c1O | inactive | inactive | inactive
N=S(=O)(O)Cc1noc2ccccc12 | inactive | inactive | inactive
CCCn1c(=O)c2[nH]c(-c3ccc(S(=O)(=O)O)cc3)nc2n(CCC)c1=O | inactive | inactive | inactive
CC(C)(C)NCC(O)COc1cccc2[nH]c(=O)[nH]c12 (stereo not given) | inactive | inactive | inactive
CNC(=O)c1cc2c(cn1)[nH]c1ccccc12 | inactive | inactive | inactive

Structure (SMILES) | Potency [1] | outcome [2] | Potency [3]
CC(C)C[C@H](NC(=O)C1OC1C(=O)O)C(=O)NCCCCN=C(N)N (stereo not given in full) | inactive | inactive | inactive
CCCCCCCCCC(=O)NC(CN1CCOCC1)[C@H](O)c1ccccc1 (stereo not given in full) | inactive | inactive | inactive
N[C@@H](CCCC(=O)O)C(=O)O | inactive | inactive | inactive
COc1cc(C(O)CO)ccc1O (stereo not given) | inactive | inactive | inactive
CC(=O)[C@H]1CCC2C3CC=C4C[C@@H](OS(=O)(=O)O)CC[C@]4(C)C3CC[C@@]21C (stereo not given in full) | inactive | inactive | inactive
O=C(O)Cc1ccc(O)c(O)c1 | inactive | inactive | inactive
[Li+] | inactive | inactive | inactive
c1ccc2c(c1)CC(N1CCN(c3cccc4c3OCCO4)CC1)C2 | inactive | inactive | inactive
C#CCn1c(=O)c2c(ncn2C)n(C)c1=O | inactive | inactive | inactive
CN1CC(O)C(O)C(O)C1CO (stereo not given) | inactive | inactive | inactive
NC(Cc1cccc(-c2ccccc2CP(=O)(O)O)c1)C(=O)O (stereo not given) | inactive | inactive | inactive
CN(C)CCC(c1ccc(Br)cc1)c1ccccn1 (stereo not given) | inactive | inactive | inactive
CO/N=C(\C(=O)N[C@@H]1C(=O)N2C(C(=O)O)=C(CSc3nc(=O)c(O)nn3C)CSC12)c1csc(N)n1 (stereo not given in full) | inactive | inactive | inactive
OCC1NCC(O)C(O)C1O (stereo not given) | inactive | inactive | inactive
CCCOC(=O)c1c(-c2ccccc2)nc(CC)c(C(=O)SCC)c1CCC | inactive | inactive | inactive
Cc1nc2c(OCc3ccccc3)cccn2c1CC#N | inactive | inactive | inactive
O=C(O)/C(=C/c1c(C(=O)O)[nH]c2cc(Cl)cc(Cl)c12)c1ccccc1 | inactive | inactive | inactive
N#CC(C#N)=C(N)/C(C#N)=C/c1ccc(O)cc1 | inactive | inactive | inactive
C=C1C[C@@]23CC[C@H]4[C@@](C)(CCC[C@@]4(C)C(=O)O)[C@@H]2CC[C@]1(O)C3 | inactive | inactive | inactive
OC[C@H]1NC[C@@H](O)[C@@H]1O | inactive | inactive | inactive
COc1ccc(-c2ccc(N)[n+](CCCC(=O)O)n2)cc1 | inactive | inactive | inactive

Structure (SMILES) | Potency [1] | outcome [2] | Potency [3]
c1ccc(C(NCc2cccnc2)(c2ccccc2)c2ccccc2)cc1 | inactive | inactive | inactive
C[C@@H](NCCc1ccc(O)cc1)[C@@H](O)c1ccc(O)cc1 | inactive | inactive | inactive
COc1ccc2c(c1)CCC1C2CC[C@@]2(C)C1CC[C@@H]2NCCCCCCN1C(=O)C=CC1=O (stereo not given in full) | inactive | inactive | inactive
CC(N)(Cc1ccc(O)c(O)c1)C(=O)O (stereo not given) | inactive | inactive | inactive
O=C(c1ccc2c(c1)OCCO2)N1CCCCC1 | inactive | inactive | inactive
CN(C)C(=O)/N=N/C(=O)N(C)C | inactive | inactive | inactive
C[C@H](O)C(=O)C1=Nc2c(nc(N)[nH]c2=O)NC1 | inactive | inactive | inactive
N[C@@H](Cc1ccc(O)c(I)c1)C(=O)O | inactive | inactive | inactive
Nc1ccc(CCNc2ncnc3c2ncn3C2OC(CO)C(O)C2O)cc1 (stereo not given) | inactive | inactive | inactive
C[C@H](NC(=O)/C(C#N)=C/c1ccc(O)c(O)c1)c1ccccc1 | inactive | inactive | inactive
CC(N)=NCCCC[C@@H](N)C(=O)O | inactive | inactive | inactive
O=[N+]([O-])c1cccc2cn[nH]c12 | inactive | inactive | inactive
COc1cc(C(O)C(=O)O)ccc1O (stereo not given) | inactive | inactive | inactive
CN(C)CCCc1cc(C(=O)Nc2ccc(-c3ccncc3)cc2)ccc1O | inactive | inactive | inactive
NC(C(=O)N[C@@H]1C(=O)N2C(C(=O)O)=C(Cl)CS[C@H]12)c1ccccc1 (stereo not given in full) | inactive | inactive | inactive
NC(=O)c1cc[n+](CC2=C(C(=O)O)N3C(=O)[C@@H](NC(=O)[C@@H](c4ccccc4)S(=O)(=O)[O-])[C@H]3SC2)cc1 | inactive | inactive | inactive
Nc1nc2c(nc(Br)n2C2OC3COP(=O)(O)O[C@@H]3C2O)c(=O)[nH]1 (stereo not given in full) | inactive | inactive | inactive
O=C1Cc2c([nH]c3ccc(Br)cc23)-c2ccccc2N1 | 12.6 µM (active) | inactive | inactive
Cn1ccnc1 | inactive | inactive | inactive
Cn1c(=O)c2c(nc(/C=C/c3cccc(Cl)c3)n2C)n(C)c1=O | inactive | inactive | inactive
CC(=O)C(C)=O | inactive | inactive | inactive

Structure (SMILES) | Potency [1] | outcome [2] | Potency [3]
CCCC(=O)NCCc1c2n(c3ccc(OC)cc13)CCCc1ccccc1-2 | inactive | inactive | inactive
C=CCN1CCc2cc(O)c(O)cc2C(c2ccccc2)C1 (stereo not given) | inactive | inactive | inactive
CCCn1c(=O)c2c(ncn2C)n(CCC)c1=O | inactive | inactive | inactive
O=c1oc(Cl)c(Cl)c2ccccc12 | inactive | inactive | inactive
COc1cc(N)c(Cl)cc1C(=O)OCCN1CCCCC1 | inactive | inactive | inactive
CCCCS(=N)(=O)CC[C@H](N)C(=O)O (stereo not given in full) | inactive | inactive | inactive
CCN(CC)CCOC(=O)c1cc(Cl)c(N)cc1OC | inactive | inactive | inactive
Cc1ccc2c(c1)C(N1CCN(C)CC1)=Nc1cccnc1N2 | inactive | inactive | inactive
O=C(O)C1CN(CCCP(=O)(O)O)CCN1 (stereo not given) | inactive | inactive | inactive
COc1ccccc1N1CCN(CCN(C(=O)c2ccc(F)cc2)c2ccccn2)CC1 | inactive | inactive | inactive
CCCCCCCCCCC/C=C\C(C)(C)/C=C\CCCC(=O)O | inactive | inactive | inactive
O=C(O)CCC/C=C\C[C@@H]1[C@@H](/C=C/[C@H](O)C2Cc3ccccc3C2)[C@@H](F)C[C@@H]1O | inactive | inactive | inactive
Cc1nc(N=Nc2cc(S(=O)(=O)O)c3cc([N+](=O)[O-])cc(S(=O)(=O)O)c3c2)c(COP(=O)(O)O)c(C=O)c1O | 15.8 µM (active) | – | inactive
CSc1nc(N)c2ncn([C@@H]3O[C@H](COP(=O)(O)OP(=O)(O)O)C(O)[C@H]3O)c2n1 (stereo not given in full) | inactive | inactive | inactive
O=C(O)C1=CCCNC1 | inactive | inactive | inactive
COc1cc(CC(=O)O)ccc1O | inactive | inactive | inactive
Cn1c(=O)c2[nH]c(C3CCCC3)nc2n(C)c1=O | inactive | inactive | inactive
OC[C@H]1O[C@H](n2cnc3c(N[C@H]4CCC[C@@H]4O)ncnc32)[C@H](O)[C@@H]1O | inactive | inactive | inactive
COc1ccc(CCN(C)CCc2ccc(OC)c(OC)c2)cc1OC | inactive | inactive | inactive
